These results are taken from PubChem BioAssay (NCATS).

Inconclusive results are not listed. Where a structure was tested more than once in an assay, its records may differ in their call. Calls of active or inactive are those of the source. Calls come from the whole dose curve; as a rule, active = well fitted inhibition curve with a large enough effect; inconclusive = small, poorly fitted or top-dose-only effect; inactive = flat fitted curve, though single readings scatter.
% is set by controls: 0 for no effect and ±100 for the full control effect; potency is the fitted concentration of half-maximal effect.

Tested on in one experiment: not listed separately
Nature of the experiment: Drug repurposing screens with cells derived from glioblastoma tumor samples (AID 1345199). Note: nearly all actives have a fitted effect of over 40% in size. The conditions noted are these: GBM patient neurospheres viability, ATP luminescence, 48 h; at 91.6 µM (top of the series); tumour line D. Summed up:
(§1)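 Four patient lines of CD133+ GBM neurospheres were screened at several concentrations; hits were retested in those lines plus three slower-growing GBM lines, using 48-hour treatment and ATP-based viability.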
Turning to `CN(C)CCc1c[nH]c2cccc(OP(=O)(O)O)c12`, the activity, negative = cell killing is -12.3% (inactive). For the compound `CCOC(=O)CC(SP(=S)(OC)OC)C(=O)OCC` (stereo not drawn), the activity, negative = cell killing is -14% (inactive). Same read-out and setting: next, `CN1CC[C@]23c4c5ccc(O)c4O[C@H]2[C@@H](O)CC[C@H]3[C@H]1C5`: -23.6% (inactive).

The experiment is the same for the next values; noted with them: GBM patient neurospheres viability, ATP luminescence, 48 h; tumour line A.
With `C[N+]1(CCF)[C@@H]2CC[C@H]1CC(OC(=O)C(O)(c1ccccc1)c1ccccc1)C2` (stereo partly drawn), the Potency was 11.2 µM (active).

Consider `CC1(C)C(C=C(Cl)Cl)C1C(=O)OC(C#N)c1cccc(Oc2ccccc2)c1` (stereo not drawn), for which the Potency is 25.1 µM (active). As for `CCCCCCC(=O)CCCCCC/C=C/C[C@@H](O)[C@H](O)[C@@](N)(CO)C(=O)O`, the Potency was 35.5 µM (active). Same read-out and setting: next, `c1ccc(CN2CCNCC2)cc1`: 126 µM (active).

Another experiment concerns astro (control astrocytes). The experiment is described as above. The conditions noted are these: viability, ATP luminescence, 48 h; series mostly up to 45.9 µM; activity, negative = cell killing: at the top concentration. The method in brief:
as §1
For the compound `C#C[C@]1(O)CC[C@H]2[C@@H]3CCC4=CC(=O)CC[C@]4(C)[C@H]3CC[C@@]21C`, the “activity, negative = cell killing” value is -3.18% (inactive). On the same count and under the same terms, next, `COP(=S)(OC)Oc1ccc(S(=O)(=O)N(C)C)cc1`: -28.8% (inactive).

For `C[N+]1(CCF)[C@@H]2CC[C@H]1CC(OC(=O)C(O)(c1ccccc1)c1ccccc1)C2` (stereo partly drawn), the “activity, negative = cell killing” value is -10.7% (inactive). The same measure, in the same setting: next, `Nc1ccccc1`: -0.126% (inactive). In the case of `CN1C(=O)NC(=O)C(C)(C2=CCCCC2)C1=O` (stereo not drawn), the Potency entry was “inactive”.

For `COC(=O)[C@@H](N)CCCN/C(N)=N/[N+](=O)[O-]`, the “activity, negative = cell killing” value is -0.153% (inactive). Still for that read-out and setting: next, `COC(=O)C(Cl)C(=O)OC`: -11.7% (inactive). Same read-out and setting: next, `O=[N+]([O-])O[C@H]1CO[C@H]2[C@@H]1OC[C@H]2O[N+](=O)[O-]`: 0.374% (inactive); `O=C1OC(c2ccc(O)c(S(=O)(=O)O)c2)(c2ccc(O)c(S(=O)(=O)O)c2)c2c(Br)c(Br)c(Br)c(Br)c21`: -18.5% (inactive).

For `CCC1(c2ccccc2)C(=O)N(COC)C(=O)N(COC)C1=O`, the “activity, negative = cell killing” value was -9.87% (inactive).

As for `CCOC(=O)CC(SP(=S)(OC)OC)C(=O)OCC` (stereo not drawn), the Potency entry is “inactive”.

In the case of `CC1(C)C(C=C(Cl)Cl)C1C(=O)OC(C#N)c1cccc(Oc2ccccc2)c1` (stereo not drawn), the “activity, negative = cell killing” value was -15.8% (inactive).

`O=C(N/N=C/c1ccc([N+](=O)[O-])o1)c1cc([N+](=O)[O-])cc([N+](=O)[O-])c1O`: the “activity, negative = cell killing” value is -20.7% (inactive).

For the compound `COP(=S)(OC)Oc1cc(Cl)c(Cl)cc1Cl`, the Potency entry was “inactive”. Take `O=c1[nH]oc2c1CCNC2`: the “activity, negative = cell killing” value is -12.8% (inactive).

Turning to `NC1=NC(=O)C(c2ccccc2)O1` (stereo not drawn), the “activity, negative = cell killing” value is -2.65% (inactive). Same read-out and setting: the figure for `C[C@@H](N)[C@@H](O)c1ccccc1` is -15.3% [at 21.2 µM] (inactive). Take `CN1CC[C@]23c4c5ccc(O)c4O[C@H]2[C@@H](O)CC[C@H]3[C@H]1C5`: the “activity, negative = cell killing” value was -3.1% [at 91.6 µM] (inactive). Still for that read-out and setting: the figure for `c1ccc(CN2CCNCC2)cc1` is -9% [at 194 µM] (inactive). On to `CCC(C)(C)c1ccc(O)cc1`, for which the “activity, negative = cell killing” value was -7.46% (inactive). Still for that read-out and setting: the figure for `CNC(C)(C)Cc1ccccc1` is -9.35% [at 21.2 µM] (inactive).
